Potency and affinity values are given separately.
Key:
Klebsiella pneumoniae = conditions: Concentration 32 ug.mL-1;; ASSAY_TEST Inhibition of Bacterial Growth; detection method Absorption (OD600); MEDIA CAMHB; plate type 384well; NBS; CORNING #3640; time 18 hr
Candida albicans = conditions: Concentration 32 ug.mL-1; ASSAY_TEST Inhibition of Fungal Growth; detection method Absorption (OD530)
Cryptococcus neoformans = conditions: Concentration 32 ug.mL-1; ASSAY_TEST Inhibition of Fungal Growth; detection method Resazurin; Absorption (OD600-OD570); plate type 384well; NBS; CORNING #3640

SMILES | Inhibition (Klebsiella pneumoniae) [%] | Inhibition (Candida albicans) [%] | Inhibition (Cryptococcus neoformans) [%]
CCCn1c(=O)c2sccc2n2c(=O)n(CC(=O)c3ccc(OC)c(OC)c3)nc12 | 5.35 | -1.4 | -6.57
CC(=O)c1ccc(NC(=O)Cn2nc3c4cc(-c5ccc(Cl)cc5)nn4ccn3c2=O)cc1 | 16.61 | 29.09 | -18.84
COc1ccc(CN(c2ccc(F)cc2)S(=O)(=O)c2ccc3nnc(C)n3c2)cc1F | 2.68 | 1.42 | -6.58
O=c1c2sccc2n2c(=O)n(Cc3ccc(Br)cc3)nc2n1CCc1ccccc1 | -2.03 | 27.87 | -16.22
CCOc1ccc(NC(=O)Cn2nc3ccc(Sc4cccc(F)c4)nn3c2=O)cc1 | 0.85 | 6.64 | -8.03
CCc1ccc(NC(=O)Cn2nc3cc(C)nc(Nc4ccc(F)c(C)c4)n3c2=O)cc1 | 8.35 | 8.83 | -9.39
O=C(Cn1nc2c(N3CCSCC3)nc3ccccc3n2c1=O)NCc1ccccc1 | 13.9 | 0.65 | -23.77
O=C(Cn1nc2c(Oc3ccccc3)nccn2c1=O)Nc1cc(F)ccc1F | -4.08 | -0.69 | -9.47
Cc1ccc(C)c(Cn2nc3n(CC(C)C)c(=O)c4sccc4n3c2=O)c1 | 7.9 | -1.65 | -8.63
Cc1cccc(NC(=O)Cn2nc3ccc(-c4ccc(Cl)cc4)nn3c2=O)c1 | 7.75 | 3.82 | -6.79
CCC(Sc1nnc2c(=O)n(-c3cccc(OC)c3)ccn12)C(=O)Nc1cc(F)ccc1F (stereo not given) | 2.62 | 1.66 | -8.66
COc1ccccc1-n1ccn2c(=O)n(Cc3ccc(F)cc3Cl)nc2c1=O | 1.73 | 3.67 | -6.11
Cc1cccc(NC(=O)c2ccc3nn(CC(=O)N4CCc5ccccc5C4)c(=O)n3c2)c1 | -2 | 12.37 | -12.59
CCc1ccc(N(Cc2ccc(C)cc2)S(=O)(=O)c2cccn3c(C)nnc23)cc1 | 3.2 | 0.84 | -6.65
CSc1cccc(NC(=O)Cn2nc3c(Sc4ccccc4)nccn3c2=O)c1 | 1.1 | 18.38 | -12.89

From ChEMBL document CHEMBL4513146, “CO-ADD screening of Karazin Kharkiv National University (Ukraine) compounds”
